Laboratory results: PubChem BioAssay AID1835 (Johns Hopkins Ion Channel Center, 2009)
The whole screen tested about 2,400 compounds, of which about 750 (31%) were called active.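 How the source made its calls: active means median signal gain over dofetilide-blocked control wells reaching their mean plus 3 SD, so readout 1 at least 0; inactive means the rest.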 This is one part of the list.

What follows are compounds tested against Voltage-gated inwardly rectifying potassium channel KCNH2 (Homo sapiens) (UniProt Q12809) (assay: modulators restoring hERG flux under dofetilide – cell-based, thallium flux, duplicate retest, dofetilide IC70, confirmation (AID 1835)). Details: hERG cell line, FluxOR thallium flux, dofetilide-blocked; at 10 µM; hits give high values.
Chain of Voltage-gated inwardly rectifying potassium channel KCNH2 (Homo sapiens) (Q12809 whole entry, looked up): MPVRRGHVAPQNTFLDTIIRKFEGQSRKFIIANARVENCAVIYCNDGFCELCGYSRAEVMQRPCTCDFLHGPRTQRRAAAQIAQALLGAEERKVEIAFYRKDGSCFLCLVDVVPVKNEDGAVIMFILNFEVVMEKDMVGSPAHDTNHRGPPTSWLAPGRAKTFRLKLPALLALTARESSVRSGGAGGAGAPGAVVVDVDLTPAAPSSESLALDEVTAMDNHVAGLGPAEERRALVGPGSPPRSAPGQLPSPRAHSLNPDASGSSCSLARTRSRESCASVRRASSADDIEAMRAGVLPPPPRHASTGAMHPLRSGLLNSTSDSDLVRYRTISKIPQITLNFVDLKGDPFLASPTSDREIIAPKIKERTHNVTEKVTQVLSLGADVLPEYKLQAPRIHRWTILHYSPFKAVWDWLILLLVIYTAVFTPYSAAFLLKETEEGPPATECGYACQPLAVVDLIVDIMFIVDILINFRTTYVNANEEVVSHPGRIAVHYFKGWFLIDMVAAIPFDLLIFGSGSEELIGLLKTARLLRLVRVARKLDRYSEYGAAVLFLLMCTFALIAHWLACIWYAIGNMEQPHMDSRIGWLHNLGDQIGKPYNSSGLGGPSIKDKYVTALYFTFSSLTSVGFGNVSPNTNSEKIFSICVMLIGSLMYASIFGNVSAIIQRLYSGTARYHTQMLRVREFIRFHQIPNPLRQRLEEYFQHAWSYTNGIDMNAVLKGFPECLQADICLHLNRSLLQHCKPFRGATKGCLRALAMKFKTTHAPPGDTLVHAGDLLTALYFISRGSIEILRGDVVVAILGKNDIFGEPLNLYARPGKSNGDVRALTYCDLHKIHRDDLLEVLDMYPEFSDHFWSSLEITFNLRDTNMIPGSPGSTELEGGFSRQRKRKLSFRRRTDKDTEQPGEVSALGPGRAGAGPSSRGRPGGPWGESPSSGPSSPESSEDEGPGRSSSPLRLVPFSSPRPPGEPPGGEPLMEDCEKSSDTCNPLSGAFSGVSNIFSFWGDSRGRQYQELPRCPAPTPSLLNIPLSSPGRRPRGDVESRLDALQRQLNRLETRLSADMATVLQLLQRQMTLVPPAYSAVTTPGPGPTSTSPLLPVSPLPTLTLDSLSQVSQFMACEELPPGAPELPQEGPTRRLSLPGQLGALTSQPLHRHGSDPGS

SMILES | activity increase over dofetilide control, less the hit threshold
COc1ccccc1/C=C1\SC(=S)N(NS(=O)(=O)c2ccc(C)cc2)C1=O | -20% (inactive)
COc1ccc2nc(-n3c(O)c(C4=c5ccccc5=NC4=O)[nH]c3=S)sc2c1 | -14% (inactive)
O=C(NC1CCCC1)c1ccc(Br)o1 | -5% (inactive)
CCOC(=O)CC(=O)CSc1nc2c(C)c(C)ccc2cc1C | -7% (inactive)
C#CCN1C(=O)S/C(=C\c2ccc(-c3ccc(C(=O)O)cc3C)o2)C1=O | 1% (active)
C=CCNC(=S)Nc1nc2c(cc1C(=O)OCC)CCCC2 | -4% (inactive)
CCCCCn1c(=S)[nH]c2ncccc2c1=O | 40% (active)
COc1cccc(N2CC(C(=O)Nc3nnc(SCC(=O)NCC4CCCO4)s3)CC2=O)c1 (stereo unspecified) | -4% (inactive)
Cc1cc2nccc(-c3ccc(Cl)cc3Cl)n2n1 | -3% (inactive)
O=C(OCc1ccccc1)/C(=C/c1cccc([N+](=O)[O-])c1)NC(=O)c1ccco1 | -5% (inactive)
CCC1=NN(C(=O)c2ccc(Cl)cc2)C(O)(c2ccc(C)cc2)C1 (stereo unspecified) | -14% (inactive)
Cc1cc(NC(=O)Cn2c(=O)n(Cc3ccccc3)c(=O)c3ccccc32)no1 | -7% (inactive)
COC(=O)C1=NN(C(=O)c2ccc(C)cc2)C(O)(c2ccc(Cl)cc2)C1 (stereo unspecified) | 92% (active)
COc1ccc(C(=O)NC(=S)N(C)C2CCCCC2)cc1 | -2% (inactive)
COC(=O)C(C)Sc1nnc(Cc2cc(=O)[nH]c(=O)[nH]2)n1-c1cccc(OC)c1 (stereo unspecified) | -17% (inactive)
O=c1[nH]c(=S)[nH]c2c1C(c1ccc(Br)cc1)c1c([nH]c(=S)[nH]c1=O)O2 | -17% (inactive)
C=CCN(CC=C)C(=S)NC(=O)/C=C/c1ccc(OC)cc1 | 1% (active)
Fc1ccccc1-c1n[nH]c(=S)n1C1CC1 | -4% (inactive)
CN(CC(=O)Nc1ccc(OC(F)(F)F)cc1)S(=O)(=O)c1cnc[nH]1 | -9% (inactive)
O=C(NC(=S)Nc1nc2c(s1)CSc1ccccc1-2)c1ccccc1 | 21% (active)
Cc1ccc(-c2nc3ccccc3c(=O)n2O)cc1 | 14% (active)
CC1CCCC(C(=O)OCc2ccccc2)N1 (stereo unspecified) | -3% (inactive)
COc1ccc(Cc2c(O)nc(SCC(=O)NC(C)(C)C)[nH]c2=O)cc1 | -17% (inactive)
COCCn1cnc2c1c(=O)n(CC#N)c(=O)n2Cc1ccccc1 | -14% (inactive)
CCCCNC1=CC(=O)C(=O)c2ccccc21 | -9% (inactive)
C=CCSC1=C(C#N)C(c2ccccc2)CC(=O)N1 (stereo unspecified) | -15% (inactive)

SMILES | activity increase over dofetilide control, less the hit threshold
O=C(O)CCCNC(=O)c1nn(Cc2ccccc2)c(=O)c2ccccc12 | 3% (active)
COc1ccc(N2CC(C(=O)OCC(=O)Nc3ccccc3C)CC2=O)cc1 (stereo unspecified) | -5% (inactive)
CCCCC(CC)CNC(=O)Cn1c(=S)[nH]c2ncccc2c1=O (stereo unspecified) | -12% (inactive)
Cc1ccc(N=Nc2ccc(O)c3ncccc23)cc1 | 40% (active)
Cc1ccc(NS(=O)(=O)c2ccc(NC(=O)c3ccccc3C(=O)O)cc2)cc1C | -5% (inactive)
CCOc1cc(-n2ncc(C#N)c2N)nc(SC)n1 | -12% (inactive)
CCOC(=O)c1c(NS(=O)(=O)c2ccc(Br)cc2)sc2c1CCC2 | 68% (active)
CC(C)CCn1c(SCC(=O)NC2CC2)nc2cc(Cl)ccc2c1=O | -13% (inactive)
O=c1c2ccccc2nc(-c2cccc(Cl)c2)n1O | 39% (active)
CC/C(=N\NC(=O)c1nnn(-c2nonc2N)c1-c1cccs1)c1ccccc1 | -4% (inactive)
CCOC(=O)c1sc(=S)n2c1[nH]c(=O)c1ccc(C(=O)OC)cc12 | 51% (active)
COc1cc(/C=C2/SC(=S)N(CC(=O)O)C2=O)ccc1OCC(=O)Nc1ccc(C)c(C)c1 | 89% (active)
Cc1ccccc1NC(=S)NC(=O)c1cc(-c2ccccc2)nc2ccccc12 | 27% (active)
O=C1NC(=O)C2(COC(c3cccc([N+](=O)[O-])c3)OC2)S1 (stereo unspecified) | -12% (inactive)
COc1cccc([C@@H]2Oc3ccc(OC)cc3C(=O)[C@H]2OC(=O)NCc2ccc3c(c2)OCO3)c1 | 5% (active)
COc1ccc(CNC(=O)C2CCCN2)cc1OC (stereo unspecified) | -14% (inactive)
CCOC(=O)C1CCN(S(=O)(=O)c2cccc3nonc23)CC1 | 2% (active)
CN(Cc1ccccc1)C1CCN(Cc2ccccc2[N+](=O)[O-])CC1 | -16% (inactive)
CCCCCN(C(=O)CCC(=O)OC(C)C(=O)c1ccccc1)c1c(N)n(CCCC)c(=O)[nH]c1=O (stereo unspecified) | -16% (inactive)
O=C(NC1CCCC1)C(c1ccncc1)N(C(=O)Cn1nnc(-c2ccccc2F)n1)c1cccc(F)c1 (stereo unspecified) | -14% (inactive)
S=c1nc(Cc2ccccc2)[nH]c2ccccc12 | 78% (active)
CC(C)CC(=O)Nc1nc(=S)ss1 | -11% (inactive)
COc1cc(NC(=O)c2cc(-c3cccnc3)nc3ccc(C)cc23)c(OC)cc1Cl | -17% (inactive)
CC(NC(=O)COC(=O)C1CCC1)c1ccccc1 (stereo unspecified) | -6% (inactive)
CCOC(=O)c1sc(NC(=S)NC(=O)c2ccccc2)nc1C | 36% (active)
Cn1c(NNC(=O)C(c2ccccc2)c2ccccc2)cc(=O)n(C)c1=O | 7% (active)

SMILES | activity increase over dofetilide control, less the hit threshold
O=C(N/N=C/c1cc([N+](=O)[O-])ccc1O)c1ccc(COc2ccc3c(c2)CCC3)o1 | -10% (inactive)
COc1ccc(C(=O)c2oc3ccccc3c2N)cc1 | -12% (inactive)
CC(C)=CCCC1=CCC2C(=O)NNC(=O)C2C1 (stereo unspecified) | -11% (inactive)
CCOc1ccccc1NC(=O)C(=O)CC(=O)c1cccc(OC)c1 | 7% (active)
CC12CCC3(CO)COC(c4ccccc4O1)C2C3 (stereo unspecified) | -5% (inactive)
O=C(/C=C/Nc1ccc(F)c(F)c1)c1cccs1 | -18% (inactive)
COC(=O)c1c(NC(=O)C(C)(C)C)csc1C | -11% (inactive)
CCOc1cc(N2CCCC2)ccc1[N+](=O)[O-] | -3% (inactive)
O=C(CN1C(=O)COc2ccccc21)NCCCN1CCOCC1 | -2% (inactive)
CCOc1ccc(NC(=O)CN(C)C(=O)c2c(-c3c(F)cccc3Cl)noc2C)cc1OCC | -7% (inactive)
C/C(Nc1cccc(F)c1)=C(/C#N)C(N)=O | 2% (active)
Cc1cc(C(=O)CCC(=O)NC(C)c2ccc(S(N)(=O)=O)cc2)c(C)s1 (stereo unspecified) | -15% (inactive)
Cc1ccc(Cl)cc1NC(=S)N/N=C/c1cccc2ccccc12 | -11% (inactive)
CCCCOc1ccc(CC(=O)NCC(=O)O)cc1 | -17% (inactive)
Cc1cc(OCCN2CCCCCC2)ccc1[N+](=O)[O-] | -3% (inactive)
O=C(N/N=C/c1ccc(-c2ccccc2)o1)c1ccccc1O | -1% (inactive)
COC(=O)c1cc(-c2ccc(C)cc2)n[nH]1 | -17% (inactive)
C/C=C(\C)CN1CCN(c2cccc(C)c2C)CC1 | -24% (inactive)
NNC(=O)CNc1ccccc1Cl | -9% (inactive)
CCCN1C(=O)/C(=C/c2ccc(C)s2)NC1=S | 71% (active)
CCCOc1ccc(-c2c(C(=O)N/N=C/c3ccccc3OCC)nnn2-c2nonc2N)cc1 | -7% (inactive)
CC(C)(C)OC(=O)C(Cl)(C(=O)OC(C)(C)C)c1ccc2nnnn2n1 | -27% (inactive)
CCN(CC)S(=O)(=O)c1cc(OC)ccc1N=Nc1ccc(O)c2ncccc12 | 27% (active)
Nc1nonc1-n1nnc(C(=O)N/N=C/c2ccccn2)c1-c1ccccc1 | -5% (inactive)
CC(C)OC(=O)CSc1nnc(C2CCCCC2)n1N | -15% (inactive)
Cc1cccc(NC(=S)N/N=C2/CCCCc3ccccc32)c1 | -11% (inactive)

SMILES | activity increase over dofetilide control, less the hit threshold
C/C(=N\NC(=S)Nc1cccc(C)c1)c1ccco1 | -26% (inactive)
O=c1c2ccccc2nc(-c2ccc(Cl)c(Cl)c2)n1O | 36% (active)
Cc1ccc(Cl)cc1NC(=O)COC(=O)c1ccccc1O | -10% (inactive)
O=c1c2cc(Br)ccc2nc(-c2ccc([N+](=O)[O-])cc2)n1O | 47% (active)
O=[N+]([O-])c1ccccc1OCCNCc1ccccc1 | 9% (active)
Cc1ccc2nc(NC(=S)NC(=O)c3cccs3)sc2c1 | 10% (active)
COc1cc(Br)cc(C=Nc2cccc(C(F)(F)F)c2)c1O | -14% (inactive)
Cn1ncc2c(NNC(=O)Cc3ccccc3)ncnc21 | -13% (inactive)
Cc1cc(C(=O)NP(=O)(N2CCOCC2)N2CCOCC2)c(C)n1-c1ccc(Br)cc1 | -13% (inactive)
CCOCCCn1c(=S)[nH]c2cc(C(=O)NCCOC)ccc2c1=O | -13% (inactive)
CCOC(=O)Cc1csc(NC(=S)NC(=O)c2ccc(C)cc2)n1 | -18% (inactive)
CCCCOC(=O)c1ccc(NC(=S)NC(=O)c2c(Cl)cnn2C)cc1 | -11% (inactive)
COc1ccc(-n2nc(C(=O)NCC(=O)NCc3ccc(F)cc3)c3ccccc3c2=O)cc1OC | -13% (inactive)
CC(NS(=O)(=O)c1ccccc1)C(N)=O (stereo unspecified) | -10% (inactive)
O=c1ccn(CCCBr)c(=O)[nH]1 | -8% (inactive)
O=C(C1CCN(S(=O)(=O)c2cc(Cl)ccc2Cl)CC1)N1CCOCC1 | -16% (inactive)
COc1nccnc1NS(=O)(=O)c1ccc(NC(=S)NC(=O)c2ccccc2F)cc1 | -17% (inactive)
O=C(COc1ccc(S(=O)(=O)NCc2ccccc2)cc1Cl)NCC1CCCO1 (stereo unspecified) | -26% (inactive)
CCC(C)(C)C1CCc2c(sc(NC(=O)c3ccccc3C(=O)O)c2C#N)C1 (stereo unspecified) | 18% (active)
Cc1cc2[nH]c(=O)c(=O)[nH]c2cc1S(=O)(=O)N1CCN(c2cccc(C)c2C)CC1 | -5% (inactive)
CCC1=C(OC(=O)N(CC)CC)N2C(=O)OC(=NCC3CC3)[C@]2(C)[C@H]2C1=CC[C@H]1C(=O)N(C)C(=O)[C@H]12 | -1% (inactive)
S=c1[nH]cnc2scc(-c3ccc(Br)cc3)c12 | 33% (active)
Cc1ccc2[nH]cc(CCNC(=O)/C=C/c3ccco3)c2c1 | -14% (inactive)
